Measured values: PMC4336329 (PLoS ONE, 2015)
The campaign covered roughly 310,000 compounds. About 14,000 (4.5%) showed an effect of 50% or more. The effect is printed as a negative number. This excerpt belongs to a sample that is enriched for strong results.

Each compound was assayed against human ether-à-go-go-related gene (hERG) potassium channel (human, UniProt Q12809) (assay: primary screen, population patch clamp on CHO cells stably expressing hERG; higher = less effect of the substance).
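Note: peak tail current of the secondary pulse compared with the same well before compound.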

Sequence of human ether-à-go-go-related gene (hERG) potassium channel (Q12809 whole entry, looked up): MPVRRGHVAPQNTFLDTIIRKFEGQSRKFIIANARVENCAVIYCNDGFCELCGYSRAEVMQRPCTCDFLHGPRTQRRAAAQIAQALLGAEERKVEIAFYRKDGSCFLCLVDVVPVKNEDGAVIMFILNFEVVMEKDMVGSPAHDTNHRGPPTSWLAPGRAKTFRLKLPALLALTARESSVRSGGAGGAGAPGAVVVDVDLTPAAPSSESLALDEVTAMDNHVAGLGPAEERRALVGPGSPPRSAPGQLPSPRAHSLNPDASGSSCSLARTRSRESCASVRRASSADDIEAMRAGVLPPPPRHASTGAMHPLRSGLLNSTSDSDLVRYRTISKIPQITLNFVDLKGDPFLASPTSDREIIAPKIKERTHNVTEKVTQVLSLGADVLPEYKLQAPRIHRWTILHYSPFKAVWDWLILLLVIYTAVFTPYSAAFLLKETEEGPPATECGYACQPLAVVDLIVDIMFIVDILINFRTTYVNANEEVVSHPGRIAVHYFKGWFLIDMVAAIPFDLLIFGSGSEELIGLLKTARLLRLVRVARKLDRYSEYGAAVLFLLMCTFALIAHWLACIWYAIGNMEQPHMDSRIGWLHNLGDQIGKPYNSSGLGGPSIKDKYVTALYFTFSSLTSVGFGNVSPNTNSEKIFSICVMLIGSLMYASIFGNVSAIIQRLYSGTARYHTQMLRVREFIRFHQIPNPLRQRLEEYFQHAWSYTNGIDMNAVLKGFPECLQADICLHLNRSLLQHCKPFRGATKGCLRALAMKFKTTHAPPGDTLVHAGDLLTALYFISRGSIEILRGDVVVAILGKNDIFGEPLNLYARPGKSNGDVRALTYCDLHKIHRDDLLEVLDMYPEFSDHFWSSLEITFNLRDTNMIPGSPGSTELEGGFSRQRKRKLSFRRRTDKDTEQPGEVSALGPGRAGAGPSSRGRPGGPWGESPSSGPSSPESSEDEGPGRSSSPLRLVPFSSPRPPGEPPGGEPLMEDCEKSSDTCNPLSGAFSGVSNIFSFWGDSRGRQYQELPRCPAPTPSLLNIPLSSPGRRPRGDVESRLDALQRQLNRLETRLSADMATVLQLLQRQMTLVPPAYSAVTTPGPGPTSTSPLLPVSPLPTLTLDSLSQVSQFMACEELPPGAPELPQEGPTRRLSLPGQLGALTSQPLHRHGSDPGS

Compound | hERG current change (%, negative = inhibition) at 10uM [%]
O=C(OCCCc1cc2ccccc2c(=O)o1)c1ccc(F)cc1 | -37.9
Cc1ccc(NC(=O)Cn2ccsc2=N)cc1S(=O)(=O)N(C)C.Cl | -13.4
c1ccc2c(c1)Nc1cc3ccccc3cc1S2 | 8.83
COc1cc(-c2nc(-c3cccc(C)c3)no2)cc(OC)c1OC | 0.668
COc1cc(C(=O)Nc2cc(C(F)(F)F)ccc2N2CCOCC2)ccc1O | -26.6
COc1ccc2[nH]cc(C(=O)CCl)c2c1 | 8.92
COc1cc(CCC(=O)Nc2ccc(Cl)c(C(F)(F)F)c2)cc(OC)c1OC | 13.1
Cc1ccc(S(=O)(=O)N/N=C\c2ccc3c(c2)OCO3)cc1C | -11.8
COC(=O)c1ccc2c(c1)C(C)(C)C(/C=C/c1ccc(OC)c(OC)c1OC)=[N+]2C.[I-] | -2.88
Cc1cc(C)n(-c2ccc(C(=O)Nc3ccc(S(=O)(=O)N(C)C)cc3)cc2)n1 | -40.8
COc1ccc(CCN(C)C(=O)c2cc(-c3ccccc3)nc3ccc(C)cc23)cc1OC | -52.1
CCN(Cc1ccccc1)C(=O)c1ccc(N(C)S(=O)(=O)c2ccc(C)cc2)cc1 | -38.7
O=C(Cn1nc(-c2ccccc2)c2ccccc2c1=O)NN1CCOCC1 | 5.24
O=C(c1ccc(Cl)cc1)N1CCC(C(=O)N2CCCc3ccccc32)CC1 | -76.4
O=C(NCCCl)C1Cc2c(ccc3ccccc23)O1 (centres unmarked) | 7.97
CN(C(=O)c1cccc(NC(=O)c2ccco2)c1)c1ccccc1 | 13.3
CC(C)c1ccc(OCCCCN2CCCCC2)cc1.O=C(O)C(=O)O | -58.8
CC(C)OC(=O)CC(=O)CSc1nc2c(c(-c3cccs3)c1C#N)CCC2 | -8.89
O=[N+]([O-])c1ccc(N=Nc2ccc(O)cc2O)cc1 | 28.4
CCCn1c2ccccc2c2cnn(CC(=O)NCCCN3CCCCC3CC)c(=O)c21 (centres unmarked) | -62.2
CCCN(CCC)Cc1c(C(=O)N/N=C/c2ccsc2)nnn1-c1nonc1N | -14.6
COCCN1C(=O)C(=O)/C(=C(/O)c2ccc(S(=O)(=O)N3CCCCC3)cc2)C1c1ccc(OC)c(OC)c1 (centres unmarked) | 8.21
O=C(Nc1cccc(-c2cccc(Cl)c2)c1)C1CCN(Cc2ccc(CO)o2)CC1 | -68

Compound | hERG current change (%, negative = inhibition) at 10uM [%]
COc1ccc(N(CC(=O)N2CCN(Cc3ccc4c(c3)OCO4)CC2)S(C)(=O)=O)cc1OC | 9.47
Cc1ccccc1C(=O)N1CCC(C(=O)Nc2ccccc2N2CCCC2)CC1 | -0.721
CC(CC(=O)NC1CCCCC1)S(=O)(=O)c1ccc2c(c1)NC(=O)CO2 (centres unmarked) | 5.72
Cc1onc(-c2ccccc2Cl)c1C(=O)Nc1cccc(-c2cn3cccnc3n2)c1 | -24.8
COc1ccc(NC(=O)CSc2ccc3nnc(-c4ccccn4)n3n2)cc1 | -20.9
O=C(NCCN1CCOCC1)c1ccc(Cl)c([N+](=O)[O-])c1 | 16.5
O=C(Nc1cccc(-c2cccc(F)c2)c1)C1CCN(C2CCC2)CC1 | -71.5
O=C(Nc1cc(-c2ccccc2)sc1C(=O)O)c1cccc(F)c1 | 33.5
c1ccc2c(N3CCCCCC3)nc(-c3ccncc3)nc2c1 | -34.5
CC(=O)Nc1ccc(SC[C@H](CC(C)C)N2CCN(CC(C)C)CCC2=O)cc1 | -28.1
CN(C)CCn1c(=O)n(C2CCCCC2)c(=O)c2c3c(sc21)CCCCC3 | -25.3
Brc1ccccc1-c1nnc(COc2ncnc3c2cnn3-c2ccccc2)o1 | 7.27
CCN(CC(=O)Nc1ccc(NC(C)=O)cc1)C(=O)c1ccc(NC2CC2)c([N+](=O)[O-])c1 | -46.1
O=C(NCCN1CCOCC1)c1ccc(CS(=O)(=O)c2c(Cl)cccc2Cl)o1 | 0.302
CCOC(=O)c1cc2c(=O)n3cccc(C)c3nc2n(CCOC)c1=NC(C)=O | -16.3
O=C1C2CCCN2C(c2ccc(Cl)cc2)N1c1ccccn1 (centres unmarked) | -3.03
COc1ccc(CCNC(=O)C2CC3Cn4c(nc5cc(C)c(C)cc54)C3N2C)cc1 (centres unmarked) | -31.4
CC[n+]1c(/C=C2/C=C(C)CC(C)C2)sc2ccccc21.[I-] (centres unmarked) | -3.25
Cc1n[nH]c(=O)c2c(NC(=O)CSc3nc4ccccc4c(=O)n3CCCO)oc(C)c12 | -21.2
COc1ccc(C2CC(C(F)(F)F)n3nc(C(=O)Nc4ccc5c(c4)OCO5)cc3N2)cc1 (centres unmarked) | 10.5
O=C1Cc2ccccc2C(=O)N1Cc1cccc(Cl)c1 | 11.5
COc1cc(CNCc2ccccn2)ccc1OCc1ccc(Cl)cc1.Cl | -56.8
CCOc1ccccc1NC(=O)NCc1ccco1 | 8.52

Compound | hERG current change (%, negative = inhibition) at 10uM [%]
CC1CCCC(NC(=O)COC(=O)Cc2c[nH]c3ccccc23)C1C (centres unmarked) | -14
CCCc1nnc(SCC(=O)Nc2ccc(OC)cc2)o1 | 28.8
O=c1c2ccccc2[nH]c(=S)n1CCN1CCCC1 | -19.1
CCn1c(SCC(=O)NC(=O)c2ccccc2OC)nc2ccccc21 | -70.8
COc1cccc2cc(C(C)N(CCCN3CCOCC3)C(=S)Nc3ccccc3C)oc12 (centres unmarked) | -7.78
Cc1ccc(NN2C(=O)C=CC2=O)cc1 | 0.632
CNC(=O)NC(=O)COC(=O)c1cccc(S(=O)(=O)N2CC3(C)CC2CC(C)(C)C3)c1 (centres unmarked) | -14.4
O=C(CN1CCN(Cc2ccccc2F)C1=O)NCCc1ccc(Cl)cc1 | -52.8
CC1CCCN(C(=O)C2CCC(CNc3c(N4CCCCC4)c(=O)c3=O)CC2)C1 (centres unmarked) | -8.22
N#Cc1c(N)c(C(=O)c2ccccc2)n2ccccc12 | 10.7
Cn1ccnc1/C(=N\NC(=O)c1ccccc1)c1cccc([N+](=O)[O-])c1 | -68.6
COc1cccc(/C=C/C(=O)Nc2ccc3[nH]c(=O)[nH]c3c2)c1 | 7.9
CCOC(=O)c1c(N)c2cc([N+](=O)[O-])cnc2n1C | 17.3
O=C(CSc1nc2ccccc2c(=O)[nH]1)N1CCN(c2ccccc2F)CC1 | 9.44
Cc1cc(C)c(C(=O)C(C)OC(=O)Cn2cnc3c2c(=O)n(C)c(=O)n3C)cc1C (centres unmarked) | -17.6
CC1(/[N+]([O-])=C/c2cccc(Cl)c2)CCCCC1=O (centres unmarked) | 4.74
COc1ccc(S(=O)(=O)N(CC(=O)NCc2cccnc2)C2CCCCC2)cc1OC | -12.7
O=C(c1ccc(Cn2cc(Cl)cn2)cc1)N1CCN(c2ccccc2)CC1 | -58.4
c1ccc(SCCN2CCc3ccccc3C2)cc1 | -19.3
CCOC(=O)C1=C(N)n2c(s/c(=C/c3ccco3)c2=O)=C(C(=O)OC)C1c1ccco1 (centres unmarked) | -2.57
CC(=O)Nc1ccc(NC(=O)C2CCCN2C(=O)NC2CCCCC2)cc1 (centres unmarked) | 12.5
Cc1ccc2c(c1)Sc1ccccc1CC2=O | -20.9
O=C(CN1CCN(S(=O)(=O)c2ccc(Cl)cc2)CC1)Nc1ccc2c(c1)OCO2 | -65

Compound | hERG current change (%, negative = inhibition) at 10uM [%]
CCO[C@H]1OC(C(=O)NCc2ccccc2)=C[C@@H](C2CCCCC2)[C@@H]1CCCO | -19.8
O=[N+]([O-])c1cc(C(F)(F)F)ccc1N1CCC(O)CC1 | 0.342
Cc1ccccc1C(=O)NC1CC2CCC(C1)N2Cc1ccccc1 (centres unmarked) | -25
CC1=NN(C(=O)c2ccc(Cn3nc(C)c([N+](=O)[O-])c3C)cc2)C(O)(C(F)(F)F)C1 (centres unmarked) | -28.8
COc1cc(CN2CCC(Cc3ccccc3)CC2)cc([N+](=O)[O-])c1O | 0.943
Cc1ccccc1OCC(=O)NNC(=O)CN1C(=O)c2ccccc2C1=O | -9.07
O=C(NCCc1ccc(Cl)cc1)C1CCN(c2cnccn2)CC1 | -35.3
CC(C)CCn1cnc2c(oc3nc4c(cc32)CCCC4)c1=O | -16.6
O=C(COc1ccccc1Cl)Nc1ccc2c(c1)OCO2 | 11.1
CCn1c(C)nc2cc(C(=O)OC)ccc21 | 14.3
CCOc1ccccc1N1CCN(C(=O)c2ccccc2)CC1 | 11
CN1CCc2nc3ccc(Cl)cc3c(-c3ccccc3Cl)c2C1.Cl | -65.7
O=C(c1cc(-c2ccccc2Cl)nc2ccccc12)N1CCN(c2ccccc2O)CC1 | -22.6
CCCCCCN1CC(=O)N2Cc3[nH]c4ccccc4c3C[C@H]2C1=O | -9.11
CC(=O)c1ccc(OCC(O)CN2CCN(c3ccc(F)cc3)CC2)cc1.Cl (centres unmarked) | -67.4
CCCCCC1CC(/C(C)=N/NC(N)=O)OC1=O (centres unmarked) | -7.05
Cc1c(Cl)ccc2c1NC(=O)C21NC(CCC(N)=O)[C@H]2C(=O)N(c3ccc(Cl)cc3)C(=O)[C@H]21 (some centres unmarked) | 7.5
COc1ccc(N(CC(=O)N2CCN(Cc3ccc4c(c3)OCO4)CC2)S(=O)(=O)c2ccc(F)cc2)cc1 | -84.6
CN(C)CCCN=Cc1c(O)n(Cc2ccccc2)c(=O)c2ccccc12 | -64.5
O=C(N/N=C\c1cccc(F)c1)c1ccc(-c2ccccc2)cc1 | 27
